In the library only some 4% were active in any assay of this set; here they are far more common.
TWEAK-Fn14 inh – inhibitors of TWEAK-Fn14 interaction signaling | TWEAK-stimulated Fn14 reporter cells, luciferase luminescence, 8 h | inhibition, % at 10 µM | actives 2% (n = 360,000); in the data active = inhibition above about 50%
KKLEB tox – CF airway cell cytotoxicity counter-screen | KKLEB CF airway cells viability, ATPlite luminescence, overnight; active compounds read low; cells stimulated with P. aeruginosa culture filtrate | activity change (cytotoxicity), % at 5 µM | actives 0.36% (n = 360,000);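 active = corrected activity change at or below -50% at 5 µM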
TROY signal inh – blocks TROY-dependent signaling in reporter cells; Q293 LMP1-TROYcd NF-kB luciferase reporter, 4 h; actives 0.98% (n = 360,000); AID 1347056; inhibition, % at 10 µM;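 active = compounds whose plate-normalised and pattern-corrected inhibition of the luciferase reporter signal at the single screening dose is 50% or more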
Peg3 promoter – inhibitors of Peg3 promoter; HeLa PEG-Prom luciferase reporter, luminescence, overnight; inhibition, % at 20 µM; actives 1.7% (n = 360,000); AID 588405;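 active = inhibition of at least 50% at 20 µM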
CF NFkB block – blocks PAF-induced NF-kB reporter in cystic fibrosis cells. actives 0.86% (n = 360,000). inhibition, % at 5 µM. KKLEB NF-kB-GFP reporter, GFP fluorescence overnight;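 active = at least 50% inhibition at 5 µM, scaled per plate between neutral and stimulator controls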;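 also: PAF is a Pseudomonas aeruginosa culture filtrate used as stimulus; plate controls were PAF-stimulated DMSO wells for no effect and unstimulated DMSO wells for full effect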
HIF-2a block – HIF-2a inhibition. inhibition, % at 18.8 µM. actives 0.72% (n = 360,000). AID 624352. 786-0 RCC cells HIF-2a reporter, luciferase luminescence, overnight;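 active = inhibition of the luminescence signal of 40% or more relative to plate controls, in a single-dose primary screen at 18.75 µM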
Active calls of the source: *.

For Cc1cc(C)c(O)c(NC(=S)NC(=O)Cc2ccccc2)c1 the results were TWEAK-Fn14 inh 72*, KKLEB tox 0, TROY signal inh -21, Peg3 promoter -15, CF NFkB block 4 and HIF-2a block -11.
Cc1ccc(N(C)S(=O)(=O)c2cc(-c3cnc(C4CC4)o3)ccc2C)cc1 was read as TWEAK-Fn14 inh 78*, KKLEB tox -1, TROY signal inh 56*, Peg3 promoter 36, CF NFkB block 3 and HIF-2a block 29.
`COCCNC(=O)CN(c1cc(C(F)(F)F)ccc1Cl)S(C)(=O)=O` gave TWEAK-Fn14 inh 17, KKLEB tox -1, TROY signal inh 15, Peg3 promoter 10, CF NFkB block -5 and HIF-2a block -2.
`COc1cc(F)cc(-c2ccc3c(c2)c(-c2cccs2)c(-c2cc(OC)cc(OC)c2)n3C)c1` gave TWEAK-Fn14 inh 35, KKLEB tox -21, TROY signal inh 38, Peg3 promoter 4, CF NFkB block 25 and HIF-2a block 12.
`CCOC(=O)c1c(C)n(-c2ccc(C)cc2)c2ccc(OCC(O)CNCCCO)cc12` (configuration not stated) gave TWEAK-Fn14 inh -15, KKLEB tox -15, TROY signal inh -22, Peg3 promoter 105*, CF NFkB block 12 and HIF-2a block 17.
For COC(=O)c1c(N2C(=O)[C@H]3[C@@H](C2=O)[C@]2(C(=O)Nc4c(C)cccc42)N2CCC[C@@H]32)sc(C)c1C the results were TWEAK-Fn14 inh -3, KKLEB tox -21, TROY signal inh 9, Peg3 promoter 56*, CF NFkB block 16 and HIF-2a block 25.
Cn1nccc1C(=O)Nc1ccc(S(=O)(=O)N2CCCC2)cc1 was read as TWEAK-Fn14 inh 1, KKLEB tox 15, TROY signal inh 6, Peg3 promoter 10, CF NFkB block -10 and HIF-2a block -3.
`Cc1c(/C=N/Nc2nc3ccccc3[nH]2)c2ccccc2n1C` gave TWEAK-Fn14 inh 94*, KKLEB tox 25, TROY signal inh 55*, Peg3 promoter 30, CF NFkB block -72 and HIF-2a block -112.
Screening Cc1c(F)cccc1NS(=O)(=O)c1ccc2c(c1)NC(=O)CO2 returned TWEAK-Fn14 inh 39, KKLEB tox 3, TROY signal inh 2, Peg3 promoter 9, CF NFkB block 13 and HIF-2a block 14.
CC(=O)Nc1ccc(CN2CCN(Cc3ccc(C)cc3)C(CCO)C2)cc1 (configuration not stated) was read as TWEAK-Fn14 inh -28, KKLEB tox 7, TROY signal inh 14, Peg3 promoter 8, CF NFkB block -10 and HIF-2a block 11.
`CN(CC(=O)Nc1ccc(F)cc1)C(=O)C1Cc2ccccc2CN1S(C)(=O)=O` (configuration not stated) gave TWEAK-Fn14 inh -10, KKLEB tox 2, TROY signal inh -9, Peg3 promoter -14, CF NFkB block -1 and HIF-2a block -15.
For CC1=CCC2C(=O)N(c3cccc(C(=O)N(C)C4CCCCC4)c3)C(=O)C2C1 (configuration not stated) the results were TWEAK-Fn14 inh 17, KKLEB tox -1, TROY signal inh 9, Peg3 promoter 8, CF NFkB block -1 and HIF-2a block 3.
O=C(CSC(=S)N1CCCCC1)c1ccccc1 was read as TWEAK-Fn14 inh 72*, KKLEB tox -6, TROY signal inh 50*, Peg3 promoter -34, CF NFkB block -36 and HIF-2a block -42.
For CCN1CCN(CCCNC(=O)c2ccc3c(Cl)c4c(nc3c2)CCCC4)CC1 the results were TWEAK-Fn14 inh -27, KKLEB tox -4, TROY signal inh 9, Peg3 promoter 74*, CF NFkB block 19 and HIF-2a block -18.
For CCCCCCCCCCCCCCCC[n+]1cccc2ccccc21 the results were TWEAK-Fn14 inh 72*, KKLEB tox -68*, TROY signal inh 54*, Peg3 promoter 104*, CF NFkB block 66* and HIF-2a block 94*.
C=CCN1C(=O)CS/C1=N/c1nccs1 was read as TWEAK-Fn14 inh -6, KKLEB tox -1, TROY signal inh 6, Peg3 promoter 1, CF NFkB block 7 and HIF-2a block 11.
For O=C(NC(c1ccc(F)cc1)c1ccc2ccccc2n1)C1CCN(Cc2ccc3ccccc3n2)CC1 (configuration not stated) the results were TWEAK-Fn14 inh -11, KKLEB tox 1, TROY signal inh -4, Peg3 promoter 10, CF NFkB block 11 and HIF-2a block 19.
CCc1ccc(OCC(=O)O/N=C(\N)c2ccccn2)cc1 was read as TWEAK-Fn14 inh -12, KKLEB tox -24, TROY signal inh -30, Peg3 promoter -345, CF NFkB block 19 and HIF-2a block -258.
For CCCCN(CC)CCCNC(=O)c1cc2c(=O)n(CC)c3ccccc3c2s1 the results were TWEAK-Fn14 inh 14, KKLEB tox -13, TROY signal inh -9, Peg3 promoter 89*, CF NFkB block -27 and HIF-2a block -15.
`Cc1ccc(S(=O)(=O)c2c(N)n(CCC(C)C)c3nc4ccccc4nc23)cc1` gave TWEAK-Fn14 inh 44, KKLEB tox 13, TROY signal inh 73*, Peg3 promoter 40, CF NFkB block -22 and HIF-2a block 10.
`CNc1nc(Cl)nc2ncn(C)c12` gave TWEAK-Fn14 inh 4, KKLEB tox -6, TROY signal inh -3, Peg3 promoter 6, CF NFkB block 18 and HIF-2a block 20.
COc1ccc(OC)c(-c2cc(C3CCN(c4cc(Cl)nc(N)n4)CC3)[nH]n2)c1 was read as TWEAK-Fn14 inh 67*, KKLEB tox -5, TROY signal inh 53*, Peg3 promoter 21, CF NFkB block 2 and HIF-2a block 35.
`CC1(C)Cc2c(sc(NC(=O)c3ccc4c(c3)OCCO4)c2C(N)=O)C(C)(C)N1` gave TWEAK-Fn14 inh 6, KKLEB tox 3, TROY signal inh 8, Peg3 promoter 18, CF NFkB block 8 and HIF-2a block 17.
O=C(Nc1ccc2ccccc2c1)c1onc2c1CCCC2 was read as TWEAK-Fn14 inh 57*, KKLEB tox 11, TROY signal inh 16, Peg3 promoter -249, CF NFkB block -1 and HIF-2a block -118.
COc1cccc(-c2nc(-c3cccs3)no2)c1 was read as TWEAK-Fn14 inh 28, KKLEB tox -2, TROY signal inh 4, Peg3 promoter -89, CF NFkB block -16 and HIF-2a block -152.
For Cc1ccc(-c2nnc(SCC(=O)N(CC(C)C)c3c(N)n(Cc4ccccc4)c(=O)[nH]c3=O)n2N)cc1 the results were TWEAK-Fn14 inh -22, KKLEB tox 2, TROY signal inh -2, Peg3 promoter 17, CF NFkB block -5 and HIF-2a block 15.
